Hits are enriched below; roughly 3.1% of the tested compounds scored in any of these assays.
SSB-PriA inh = inhibitors of Klebsiella pneumoniae PriA binding to SSB C-terminal tail. AlphaScreen SSBct-PriA binding, biotinylated peptide. inhibition, % at 33 µM. 430,000 compounds, 0.6% hits. AID 1272365; in the data active = inhibition mostly above about 37%, no sharp cut-off; inactive = mostly below about 20%;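 also: plate controls were negative control peptide for no effect and reference peptide for full effect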
BoNT A protease = blocks Botulinum neurotoxin A light chain protease | multiplex microsphere protease substrate cleavage, flow cytometry | inhibition, % at 10 µM | 360,000 compounds, 0.17% hits | AID 588499; also: plate controls were buffer without enzyme for full effect and enzyme alone for no effect
Anthrax LF prot = inhibitors of Bacillus anthracis lethal factor protease; inhibition, % at 10 µM; multiplex microsphere protease cleavage assay, LF; P15917; 360,000 compounds, 0.12% hits; AID 588501; also: plate controls were buffer without enzyme for full effect and enzyme alone for no effect
Target sequence (P15917 whole entry, looked up): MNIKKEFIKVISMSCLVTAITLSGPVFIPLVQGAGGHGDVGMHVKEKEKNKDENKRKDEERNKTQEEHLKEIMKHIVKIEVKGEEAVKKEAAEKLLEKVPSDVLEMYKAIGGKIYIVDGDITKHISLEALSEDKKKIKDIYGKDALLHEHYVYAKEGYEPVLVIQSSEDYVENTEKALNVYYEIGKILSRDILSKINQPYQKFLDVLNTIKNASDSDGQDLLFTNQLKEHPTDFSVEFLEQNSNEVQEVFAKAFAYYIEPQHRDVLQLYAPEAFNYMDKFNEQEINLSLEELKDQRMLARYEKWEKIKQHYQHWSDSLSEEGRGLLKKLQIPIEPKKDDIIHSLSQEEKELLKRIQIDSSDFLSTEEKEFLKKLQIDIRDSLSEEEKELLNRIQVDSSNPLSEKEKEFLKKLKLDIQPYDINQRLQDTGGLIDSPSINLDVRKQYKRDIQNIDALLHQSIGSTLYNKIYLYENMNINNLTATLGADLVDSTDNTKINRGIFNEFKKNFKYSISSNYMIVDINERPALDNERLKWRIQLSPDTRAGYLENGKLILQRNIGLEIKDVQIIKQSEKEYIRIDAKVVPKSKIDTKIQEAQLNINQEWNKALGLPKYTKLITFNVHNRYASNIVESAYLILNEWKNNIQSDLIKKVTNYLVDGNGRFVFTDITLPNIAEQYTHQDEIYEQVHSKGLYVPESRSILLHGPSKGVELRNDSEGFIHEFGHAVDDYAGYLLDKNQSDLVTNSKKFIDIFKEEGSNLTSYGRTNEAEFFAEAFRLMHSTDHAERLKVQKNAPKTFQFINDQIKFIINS
Bead autofluor = compound fluorescence in toxin protease inhibitor counterscreen; 360,000 compounds, 3.1% hits; compound autofluorescence counterscreen, microsphere flow cytometry; hits give high values; fluorescence intensity (no concentration beside the values); in the data active = fluorescence intensity above about 16000; inconclusive = no clear call, values can overlap the other calls
BoNT F protease = BoNT F light chain protease inhibition; inhibition, % at 10 µM; 360,000 compounds, 0.22% hits; Multiplex microsphere protease cleavage assay, flow cytometry; in the data active = inhibition above about 35%, passing the limit was not always enough; inconclusive = no clear call, values can overlap the other calls; also: plate controls were buffer without enzyme for full effect and enzyme alone for no effect
* = called active by the depositor; ? = inconclusive; . = no result shown. Rule as the data show it, unless noted: active = inhibition above about 30%; inconclusive = no clear call, values can overlap the other calls; inactive = below that.

SMILES | SSB-PriA inh | BoNT A protease | Anthrax LF prot | Bead autofluor | BoNT F protease
Brc1nc(-c2ccccn2)n[nH]1 | 142.0* | . | . | . | .
COc1cc(-c2nc3cnccc3n2C)cc(OC)c1OC | -9.8 | -1.5 | -1.5 | 4496 | ?
CC1Cc2ccccc2N1CC(=O)NC(=O)NC1CCCC1 (stereo unspecified) | 3.6 | 0.2 | -1.5 | 3291 | -1.5
COc1ccc(-c2cc(=O)n(CC(=O)N3CCOCC3)cn2)cc1 | -1.0 | . | . | . | .
C=CCSc1nc(C)cc(/C=C\c2ccccc2)c1C#N | -19.6 | ? | -0.1 | 21811* | -10.0
COc1ccc(C(=O)Nc2ccc3oc(-c4cccc(F)c4)nc3c2)cc1OC | -364.7 | -0.2 | -8.6 | 4315 | 4.3
Cc1cc(C)c(C#N)c(OCC(=O)c2ccc(Br)cc2)n1 | -13.8 | ? | 1.4 | 23283* | -0.2
COc1ccc(Nc2nc(N3CCCC3)nc(N3CCCC3)n2)c(OC)c1 | -5.2 | -0.6 | -3.8 | 20538* | -2.6
Cc1ccccc1OCC(=O)N1CCCc2ccccc21 | -16.0 | 0.2 | -0.1 | 2477 | -3.4
CC(=O)OCCn1c(C)[n+](CCOC(C)=O)c2cc(Cl)c(Cl)cc21 | -12.3 | -1.2 | -5.1 | 4689 | 9.2
Cc1cc(N(CN2CCCC2=O)C(=O)c2ccccc2)no1 | -16.9 | -2.0 | -0.3 | 23950* | -4.8
O=C(Nc1nc(-c2ccccn2)cs1)c1ccccn1 | 162.5* | . | . | . | .
Cc1cc(OC2CCN(C(=O)c3ccc(C(F)(F)F)nc3)CC2)cc(=O)o1 | 0.0 | . | . | . | .
CCOc1ccccc1NC(=O)Nc1c(C)n(-c2ccccc2)c(=O)n1C | -11.2 | 3.0 | -5.2 | 20830* | 1.9
COCCN(CCOC)C(=O)Cc1csc2nc(-c3ccccc3)cn12 | -3.0 | . | . | . | .
O=C(CSc1ncnc2scc(-c3ccc(F)cc3)c12)c1ccc2c(c1)OCCO2 | -8.6 | -0.2 | 1.7 | 2391 | -3.8
COc1ccc(N=c2oc3c(OC)cccc3cc2C(=O)NCc2ccco2)cc1OC | 9.5 | ? | -7.2 | 19539* | -0.6
Cc1ccc(Cn2c(CN3CCOCC3)nc3c2c(=O)[nH]c(=O)n3C)cc1 | -4.7 | 4.5 | -1.6 | 22053* | 1.7
CCCNC(=S)Nc1ccc2nc(-c3ccccn3)c(-c3ccccn3)nc2c1 | 6.0 | ? | 7.6 | 21151* | -1.4
N=c1n(Cc2ccccc2)c2ccccc2n1CC(O)c1ccco1 (stereo unspecified) | 6.0 | . | . | . | .
Cc1nn(C)cc1CNC(=O)c1ccc(Br)o1 | -15.2 | -0.8 | 0.1 | 20359* | -1.3
Cc1nc(C)c(C(=O)N2CCN(c3cnnc(N4CCOCC4)c3)CC2)s1 | -6.0 | . | . | . | .
Cc1ccc(S(=O)(=O)/N=C(\N)Nc2nc(C)c3cc(C)ccc3n2)cc1 | . | -1.5 | 0.0 | 21184* | -1.3
O=[N+]([O-])c1cc(CN2CCN(c3cccc(C(F)(F)F)c3)CC2)c2cccnc2c1O | 89.6* | . | . | . | .
CCOc1ccc(NC(=O)CN(C)C(=O)c2ccc(OCc3ccccc3)c(OC)c2)cc1OCC | 42.4* | 0.9 | -0.3 | 4633 | -8.3
SMILES | SSB-PriA inh | BoNT A protease | Anthrax LF prot | Bead autofluor | BoNT F protease
O=C(NCc1cc(-c2ccco2)on1)c1ccc(Br)o1 | 39.0* | . | . | . | .
O=C(c1cc(Cl)cc(Cl)c1)N1CCC2CC1c1cc(N3CCCCC3)ccc12 (stereo unspecified) | . | -9.3 | -0.3 | 24126* | 26.5
COc1ccc(N2CCN(C(=O)CN=C3NS(=O)(=O)C(c4ccc(C)cc4)=C3C)CC2)cc1 | 2.1 | -2.8 | -0.3 | 17288* | -1.0
CCOc1ccc(NC=CC(=O)c2ccccc2)c([N+](=O)[O-])c1 | 43.2* | . | . | . | .
CS(=O)(=O)N1CCN(C(=O)Cc2csc(Nc3cccc(C(F)(F)F)c3)n2)CC1 | 9.0 | . | . | . | .
O=C(NCc1ccc(Cl)cc1)c1cc(-c2ccco2)on1 | -4.7 | -1.0 | -0.6 | 11224 | -11.3
COc1ccc(S(=O)(=O)NC(C)C(=O)Nc2ccccc2)cc1Cl (stereo unspecified) | -11.8 | -1.6 | 2.5 | 6053 | 0.0
COc1ccc(C(=O)NC2(C(F)(F)F)N=C3SCCN3C2=O)cc1 (stereo unspecified) | 0.2 | 1.3 | -6.6 | 9638 | -5.5
CC(=O)NCCn1c(SCC(=O)c2ccccc2)nc2ccccc2c1=O | . | -2.3 | -0.3 | 23027* | -4.6
CCOC(=O)c1c(Nc2ccccc2)sc(/C=C2\C=Nc3ccccc32)c1O | -19.3 | 8.1 | -3.1 | 17134* | 11.4
CC1Cc2ccccc2N1CC(=O)Nc1ccc2c(c1)OCO2 (stereo unspecified) | 19.1 | 11.3 | 8.3 | 20865* | 2.3
CC(=NNC(=O)c1ccc2c(c1)OCO2)c1ccc(NC(=O)c2ccc(F)cc2)cc1 | 6.2 | . | . | . | .
O=C(COC(=O)CNC(=O)c1ccccc1F)NCCNC(=O)COC(=O)CNC(=O)c1ccccc1F | 5.2 | -0.3 | 1.7 | 5209 | 16.0
c1ccc(CSc2nnc(-c3cccnc3)o2)nc1 | -11.0 | . | . | . | .
COc1cc(OC)c(-c2nc3cnccc3n2C)cc1OC | -25.1 | ? | -0.8 | 16895* | -4.7
O=C(CCc1ccc(-c2ccc(F)cc2)o1)Nc1nccs1 | -14.0 | . | . | . | .
COc1ccc(NC(=O)C2CC(=O)NC(Nc3cccc(C)c3)=N2)cc1 (stereo unspecified) | -5.2 | -0.7 | 0.4 | 4406 | -21.2
CCOC(=O)N1CCN(C(=O)C2CCN(Cc3ccc(O)c(OCC)c3)CC2)CC1 | -6.2 | -0.1 | -3.3 | 4817 | -2.5
Cc1cc(Cl)ccc1OCC(=O)N1C(C)CCCC1C (stereo unspecified) | -17.8 | -3.5 | -6.6 | 24242* | -4.3
COC(=O)c1ccc(/C=C2\Oc3cc(OC)cc(C)c3C2=O)cc1 | -21.0 | . | . | . | .
O=[N+]([O-])c1cc2c(cc1C=Nc1ccccc1)OCO2 | 19.2 | 0.9 | -4.4 | 3808 | 1.1
CCn1c(SCc2nnc(-c3ccccc3)o2)nnc1-c1ccc(S(=O)(=O)N2CCCC2)cc1 | -4.6 | -1.3 | 0.1 | 23063* | -3.2
CCCCOc1ccc(NC(=O)NCC2(CO)CC2)cc1 | 11.0 | . | . | . | .
O=[N+]([O-])c1ccccc1Nc1ccccc1 | 69.9* | -0.8 | -2.2 | 4190 | 3.0
COc1cccc(N2CCN(C3CC(=O)N(c4ccc(Cl)c(Cl)c4)C3=O)CC2)c1 (stereo unspecified) | 9.2 | -0.8 | -5.7 | 4291 | -6.4
SMILES | SSB-PriA inh | BoNT A protease | Anthrax LF prot | Bead autofluor | BoNT F protease
COc1ccc(F)cc1S(=O)(=O)NC[C@H](OC)c1ccco1 | -10.0 | . | . | . | .
COc1ccc(CCNC(=O)c2ccc(CS(=O)(=O)c3ccc(C)cc3)o2)cc1OC | -7.5 | 0.2 | 6.6 | 4495 | -0.1
O=C(CSCc1ccc(F)cc1)N1CCOCC1 | -7.6 | 6.8 | -11.8 | 20026* | 7.6
CCOC(=O)c1c(NS(=O)(=O)c2ccccc2)n(CCc2ccccc2)c2nc3ccccc3nc12 | 43.8 | . | . | . | .
COc1ccc(OC)c(C2=Nn3c(nnc3-c3cccc(OC(C)C)c3)SC2)c1 | -7.0 | -1.2 | -14.7 | 16655* | -5.4
CCOC(=O)C(C#N)=C1C=C(C)N(c2ccc(OC)cc2[N+](=O)[O-])C(C)=C1 | 1.0 | . | . | . | .
O=C1CC(=O)N(c2cccc(C(F)(F)F)c2)C(=S)N1c1cccc(Cl)c1 | -1.0 | . | . | . | .
Cc1cccc(C)c1Nc1nnc(SCc2cc([N+](=O)[O-])cc3c2OCOC3)s1 | -1.9 | 15.3 | -4.2 | 16667* | 15.2
Cc1ccc(-c2nnn(CC(=O)N(c3ccccc3F)C(CC(C)C)C(=O)NCC3CCCO3)n2)cc1 (stereo unspecified) | 10.9 | -1.1 | -3.5 | 16688* | -3.0
CCOc1cccc(/C=N\NC(=O)CCc2c(C)n[nH]c2C)c1O | -3.0 | . | . | . | .

Screening data: PubChem, several laboratories
